Screening data (PubChem BioAssay)
CYP2C19 activ – cytochrome P450 2C19 (human) activation | P33261 | recombinant CYP2C19, luciferin-H EGE luminescence; stronger effect = higher value; 0 = fully inhibited enzyme, 1 = untreated enzyme | activation factor at 5 µM | 96,000 tested, under 10 active | AID 1025;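 active = activation factor of at least 2 at 5 µM in the primary screen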;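 note: 0 = wells with 2.5 mM tranylcypromine and 1 = vehicle-only wells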
CYP2C9 act – increases human cytochrome P450 2C9 activity; activation factor at 5 µM; recombinant CYP2C9, luciferin-H conversion, luminescence; stronger effect = higher value; factor 1 = untreated enzyme, 0 = blocked; 96,000 compounds, 1.4% hits; AID 1024; P11712;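 active = activation factor of 2 or more for CYP2C9 at a 5 µM dose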;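 note: 0 = sulfaphenazole-blocked wells and 1 = vehicle-only wells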
Target sequence (P11712 whole entry, looked up): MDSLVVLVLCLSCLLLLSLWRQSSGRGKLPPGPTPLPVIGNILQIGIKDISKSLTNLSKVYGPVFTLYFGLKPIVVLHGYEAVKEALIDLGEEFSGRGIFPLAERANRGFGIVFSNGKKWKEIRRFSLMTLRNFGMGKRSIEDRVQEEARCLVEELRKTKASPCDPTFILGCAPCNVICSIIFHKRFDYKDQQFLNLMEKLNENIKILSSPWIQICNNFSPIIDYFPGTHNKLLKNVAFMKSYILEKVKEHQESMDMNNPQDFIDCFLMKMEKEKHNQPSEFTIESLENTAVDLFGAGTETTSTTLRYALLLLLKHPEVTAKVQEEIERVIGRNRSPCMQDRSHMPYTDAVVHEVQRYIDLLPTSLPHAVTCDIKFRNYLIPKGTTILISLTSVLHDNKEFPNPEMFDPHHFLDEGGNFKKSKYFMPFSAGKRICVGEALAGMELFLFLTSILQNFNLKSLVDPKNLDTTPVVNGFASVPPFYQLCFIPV
CYP2C9 inh – inhibitors of human CYP2C9. inhibition, % at 5 µM. P11712. 96,000 compounds, 20% hits. AID 777. CYP2C9 Supersomes, luciferin-H conversion, luminescence;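 active = blocking of liver enzyme CYP2C9 beyond about 50% at 5 µM, limit read from the data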
CYP2C19 inhib – blocks human cytochrome P450 2C19; P33261; CYP2C19 Supersomes, luciferin-H EGE luminescence, 30 min; inhibition, % at 5 µM; 96,000 compounds, 21% hits; AID 778;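 active = CYP2C19 inhibition above a set limit at 5 µM in the primary screen, cut at about 50% in these data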;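 note: plate controls were negative control wells for no effect and 2.5 mM tranylcypromine positive control for full effect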
Cav32 inh – blocks human Cav3.2 T-type calcium channel; B-score at 10 µM; 100,000 compounds, 4% hits; Cav3.2-expressing cells, Fluo-4 calcium fluorescence FDSS; stronger effect = lower value; AID 449739; O95180;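 active = single-dose well whose peak fluorescence ratio is a statistical outlier from its plate by either plate-standardised score or position-corrected B-score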
The depositor's hits bear a star; x = no result shown. Only some compounds are listed: those with a hit (about 27% of all), similar ones and a draw of the others.

SMILES	CYP2C19 activ	CYP2C9 act	CYP2C9 inh	CYP2C19 inhib	Cav32 inh
CCCCSc1nnc(-c2cc(Br)ccc2N)c(=O)[nH]1	0.9	0.5	48	7	-0.049
O=C(Cn1ncc2c1-c1ccccc1OC2)Nc1ccc(Cl)cn1	1	0.5	50	3	-0.9
COc1cccc(N2CC(C(=O)Nc3ccc(C(=O)OC(C)C)cc3)CC2=O)c1 (stereo not given)	0.5	0.3	71*	51*	-4.6*
Cc1ccc(NC(=O)C(=O)c2c(-c3ccccc3)cc3ccccn23)cc1S(=O)(=O)N1CCOCC1	0.1	1.2	-18	88*	-0.8
Cc1nn(Cc2ccc(Cl)c(Cl)c2)c(C)c1NC(=O)c1cc(CC(C)C)on1	0.3	0.2	82*	74*	-8.6*
O=C(NC1=NCCS1)c1ccc(Cl)c(S(=O)(=O)N2CCCCC2)c1	0.6	0.6	36	43	0.0036
CCOC(=O)C1CCCN(C(=O)Nc2cccc(Cl)c2)C1 (stereo not given)	0.4	0.6	40	60*	-1.6
CC(C)Oc1ccc2ccccc2c1C=O	0.8	0.8	21	21	x
COc1ccc(-c2noc(CCCC(=O)NCCc3ccccc3)n2)cc1OC	0.5	0.5	48	47	-0.22
Cc1ccccc1-c1nnc(SCCOc2ccc3c(C)cc(=O)oc3c2)o1	0.8	0.7	27	25	-0.43
CCC(C(=O)O/N=C(\N)c1ccc(Cl)cc1)c1ccccc1 (stereo not given)	0.7	0.8	17	34	-5.6*
COc1ccc(-c2noc(C3CCCN(C(=O)CCc4ccccc4)C3)n2)cc1 (stereo not given)	0.6	0.3	70*	44	-0.055
c1ccc(-c2n[nH]c(-c3ccccn3)n2)nc1	0.3	0.9	14	67*	-0.07
COc1ccc(-n2c(Cc3cccn3C)nnc2SCC(=O)Nc2ccc(C)c(Cl)c2)cc1	0.9	0.7	27	12	-4.2*
CCCOc1ccc(OCCOCCN2CCc3ccccc3C2)cc1	0.5	0.8	25	52*	-1.1
COc1cnc(SCc2c(Cl)cccc2Cl)nc1Cl	0.5	1	2	45	-0.99
N#Cc1c(/N=C/c2cccs2)sc2c1CCCCC2	0.3	0.1	94*	70*	-1.3
CCn1c(C(O)c2ccc(C)cc2)nc2ccccc21 (stereo not given)	0.6	1	-5	44	-0.34
CC(=O)/C=C(\C)NCCNc1c(F)c(F)c(CO)c(F)c1F	0.2	0.5	48	79*	0.26
O=C(CN1C(=O)COc2ccc(Cl)cc21)N1CCc2ccccc21	0.8	0.7	27	23	-0.0044
FC(F)(F)c1cc(-c2ccco2)nc(NCc2ccccc2)n1	0.9	0.6	36	14	-0.57
CCN(CCCCN1C(=O)c2ccccc2C1=O)c1ccc2c(c1)C(=O)N(C)C2=O	0.5	0.5	46	45	-2
CNC(=S)NCCc1ccc(OC)c(OC)c1	0.4	1	3	56*	x
CS(=O)(=O)N(CCc1ccccc1)CC(=O)N1CCN(Cc2ccc3c(c2)OCO3)CC1	1.1	1.1	-9	-8	2.1
Clc1ccc(CSc2nnc(-c3ccncc3)o2)cc1	0.1	0.2	82*	92*	0.42
SMILES	CYP2C19 activ	CYP2C9 act	CYP2C9 inh	CYP2C19 inhib	Cav32 inh
Cc1cc(OCC(=O)NCCCN2CCOCC2)cc(C)c1Cl	x	x	x	x	0.59
C=COC(=O)CSc1nc(-c2cccs2)ccc1C#N	1	0.9	15	-3	-0.34
COc1ccc(Br)c2oc(SC)cc(=O)c12	x	x	x	x	0.38
CCOC(=O)C1(C(C)(C)CC)CC(CSc2nc3ccccc3[nH]2)OC1=O (stereo not given)	x	x	x	x	-6.8*
O=C(COC(=O)COc1ccccc1Cl)Nc1ccccc1OC(F)F	0.9	0.8	19	9	0.33
O=C(c1cccs1)N(Cc1nc2sc3c(c2c(=O)[nH]1)CCCC3)C1CCCC1	0.6	0.3	70*	37	-1.9
CC1CCCN(c2nc3c(c(=O)n(C)c(=O)n3C)n2CCSc2nc3ccccc3o2)C1 (stereo not given)	0.6	0.5	51*	36	-2.8
CN(C)c1nc(OCCNC(=O)Nc2ccccc2)nc(N2CCOCC2)n1	0.5	0.2	80*	53*	0.055
COC(=O)c1ccc(C2C(C(C)=O)=C(O)C(=O)N2CCO)cc1 (stereo not given)	1	1	3	0	0.58
N#C/C(=C\c1ccccc1)c1nc2ncccc2[nH]1	0.8	0.3	66*	16	1.1
Cc1cccc(-c2nnc(SCC(=O)Nc3nc4c(s3)CCCC4)n2C)c1	x	x	x	x	-0.81
CC1Cc2ccccc2N1C(=O)COC(=O)C1=COCCO1 (stereo not given)	1	1.1	-9	3	0.25
COc1cccc(C2CC(c3cccc(Br)c3)n3nc(N)nc3N2)c1 (stereo not given)	0.9	0.9	14	11	0.38
O=c1c(C(c2nnnn2C2CCCCC2)N2CCCCC2)coc2ccc(Cl)cc12 (stereo not given)	0.5	0.7	28	52*	-0.86
CCNC(=O)Cn1c(=O)c2c(ncn2Cc2ccccc2)n(Cc2ccccc2)c1=O	0.1	0.9	13	89*	1.4
CCOC(=O)C1=C(C)NC(=O)NC1c1ccc(N(CC)CC)cc1 (stereo not given)	0.8	0.5	52*	17	-0.095
COc1cc2cc(CN(Cc3cccnc3)C(=O)NCc3ccccc3)c(=O)[nH]c2cc1OC	0.5	0.6	37	52*	1.1
O=C(CSc1nnnn1C1CCCCC1)N1CCCC1	1	1.1	-8	-1	1
Cc1ccc(S(=O)(=O)NC(=NC(C)C(=O)O)c2ccccc2)cc1 (stereo not given)	1	1	-4	0	-0.81
COC(=O)c1ccc(/C=C(\C#N)c2nc3ccccc3s2)cc1	0.8	0.8	25	20	0.032
O=C(CNS(=O)(=O)c1cccs1)N1CCCC1	0.9	1	-4	10	-0.013
COC(CN1C(=O)C(O)=C(C(C)=O)C1c1ccccn1)OC (stereo not given)	0.9	0.8	15	7	0.4
CSc1cccc(NS(=O)(=O)c2cccs2)c1	0.7	0.9	14	32	-0.78
Cc1ccnc(NC(=O)COc2ccc3oc4c(c3c2)CCCC4)c1	x	x	x	x	-0.4
